In the supplement of paper PMC6555819:

Each sequence was assayed on RARb homodimer (NR concentration 270 nM) (assay: PBM binding z-score (relative to random genomic background probes); higher = stronger binding; sequences stand for … in GC…GCGATTGACAGCGTAGAATGAAGG).
In short: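 On custom Agilent 4×180K arrays, double-stranded probes with 34-nt variable regions carried direct-repeat seeds, single-nucleotide variants, half-site ablations or random human genomic background. Ligand-free nuclear receptor dimers were applied for 1 h, and binding was read with antibodies against each partner (one per run). Binding z-scores come from regression-normalized fluorescence, with the random background probes as reference.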

Going from ACTAGCAGGCCAAGTTTGGTTCACTCAAACAAAG to CCTACTGGGCCATCACGTCATTGATATCAACGTT, the PBM binding z-score falls from 0.338 to 0.0558.

Compared with ACTATTAGATGAGACGAGGGCAACCGATAGGTTG, GCTGATAGGTCAACTGATGGTCAGCTAAAGCTCG is higher in PBM binding z-score: 1.3 for the first, 3.72 for the second.

Compared with TCGAATAGGTTAGTCGGGGCATTCAGCCAACATA, AGTCAAAGTCCAGGACGAGGTAACGTAAAGCACG is lower in PBM binding z-score: 0.708 for the first, 0.381 for the second.

Going from CCTTAAGGGTCACTCCAGGTTATAGCATCGGAGT to CAAACTAGGGCAAAGGTCAAAGTCGAGCCAACCA, the PBM binding z-score rises from 4.32 to 4.68.

Compared with TTACCAAGGTGAAGGTCGTTGGTCCCTCTGTAGA, CCTACTGGGCCCTTCAGAGGTCATTGATCATATG is higher in PBM binding z-score: 1.98 for the first, 3.67 for the second.

First: CCTGCGAGGTCAATGGTCAGCTAAAGCAGCTCGC
Second: CGAACTAGGTCAGCACAGGACAGTGAAGGATGAT
The PBM binding z-score of the first is higher: 4.2 for the first, 2.69 for the second.

First: ATCTCTAGGTAACCAAGTTCAGGGAATGCCGAAC
Second: CCTTACGGGTCACCCCAGGTTATAGCATCGGAGT
The PBM binding z-score of the first is lower: 1.55 for the first, 3.53 for the second.

Compared with TCATATAGGTAAACAGGTGAAAGGCCGTAAGTTA, CCAAGTTGGTCAGGAGGTCACACACCGGATATGA is higher in PBM binding z-score: 1.29 for the first, 4.38 for the second.

First: GCTCGGAGGACAAGGTCAGAGCCTTGTCCGTAGA
Second: CCTCGGAGGACAACAGGAGGTCAGCGCTGCCAGA
The PBM binding z-score of the first is lower: 2.82 for the first, 3.96 for the second.

Compared with CAAACTACGTCACCGGAAGGTCAAAGTCCGCATG, TCATATAGGTAAAAGGAGAAAGTCGGTGTGGTAA is lower in PBM binding z-score: 4.23 for the first, -0.155 for the second.

Compared with CGTCCAAGGTCAGAGAGGACAGTGAATGCCGAGT, GCTAGCATGCCATTTGGGTCACTCAATGACGGGC is lower in PBM binding z-score: 4.12 for the first, 1.77 for the second.

Compared with GCTCGGAGGACAAGGTCAGAGCTTTGTCCGTAGA, ACTATTAGTTGAGACGAGGGCGACCGATAGGTTG is lower in PBM binding z-score: 2.9 for the first, 0.339 for the second.

Compared with TAGCCTAGGTCATGCGAGCCAGTATAGTGTCGGC, CTCGAAAGGTCGGTTGAGGTGCGTATACGGATAA is lower in PBM binding z-score: 2.67 for the first, 1.76 for the second.

Going from TAGCCTAGGTCATTCATGGGCCAGTATAGAAAGC to TCTTGTAGATCAACAGAGGTTAAGAAAGTGCGCT, the PBM binding z-score falls from 2.52 to 1.45.

First: TCTTGTAGATCAAGCAGGTTATGAAAGCCTGAGT
Second: AGAATGAGGTTACCAAAGCTCAGGGAAACGCTTG
The PBM binding z-score of the first is lower: -0.0622 for the first, 0.544 for the second.

Going from CCTCGGAGGACAGACGGTCAGAGCTGTCCGCTTT to CTCGAATGGTCGGTTGAGGTGAGTATACGGATAA, the PBM binding z-score falls from 0.948 to 0.181.

Compared with CGTCAAAGTTCAACTAAGGAAACGTAAAGCACGC, CCTATTAGTTGACCACAAGGGCAACCGAAGCTCG is lower in PBM binding z-score: 3.66 for the first, 1.95 for the second.

Compared with ATATGTAGGTTAAGGGTCATTCTGGTTGGTTCGC, GCTTGTAGATCAAGGTGAAGAAAGACTAAGCTAA is lower in PBM binding z-score: 3.64 for the first, -0.485 for the second.

Going from TGAATGAGGTTATAAGATCAGTGAACGTTGCAAA to TCTTGTAGATGAATAGAGGTTAAGAAAGTGCGCT, the PBM binding z-score rises from 0.307 to 1.19.

Compared with GCAGACAGGTGAAACGCAGGTAACTCAAGGTGGC, CATACAGGGTCAGCTAGGGCAGAGTAGGGACGGC is higher in PBM binding z-score: 0.0427 for the first, 3.44 for the second.
